Potency and affinity values are given separately. Calls of active or inactive are those of the source.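 Rule for the calls: active = compounds whose fitted half-maximal effective concentration for blocking dye efflux is below 100 µM; inactive = the rest.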
The compounds below were run against Benomyl/methotrexate resistance protein (Candida albicans) (UniProt P28873) (assay: CaMdr1 efflux pump inhibitor potency, dose response, singleplex, Cherry Pick2 set (AID 623992)). Conditions: S. cerevisiae AD/CaMDR1, Nile Red efflux, flow cytometry; series mostly up to 100 µM.
Benomyl/methotrexate resistance protein (Candida albicans), sequence (P28873 whole entry, looked up): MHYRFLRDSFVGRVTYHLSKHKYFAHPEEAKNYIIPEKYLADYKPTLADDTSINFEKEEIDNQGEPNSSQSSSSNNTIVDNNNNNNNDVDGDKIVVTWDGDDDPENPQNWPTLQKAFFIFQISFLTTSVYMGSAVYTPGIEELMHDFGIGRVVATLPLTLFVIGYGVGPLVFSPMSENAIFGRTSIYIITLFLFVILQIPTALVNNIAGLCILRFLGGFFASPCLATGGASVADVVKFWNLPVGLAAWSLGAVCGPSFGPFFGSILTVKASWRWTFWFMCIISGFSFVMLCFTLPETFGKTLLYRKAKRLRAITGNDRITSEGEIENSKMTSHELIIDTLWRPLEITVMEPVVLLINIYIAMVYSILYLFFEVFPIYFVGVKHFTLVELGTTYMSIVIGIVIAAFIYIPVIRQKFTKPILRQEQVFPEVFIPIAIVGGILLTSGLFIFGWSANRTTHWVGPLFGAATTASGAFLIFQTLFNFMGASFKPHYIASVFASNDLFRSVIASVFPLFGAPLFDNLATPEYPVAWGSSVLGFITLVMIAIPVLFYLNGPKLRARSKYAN

outcome, inactive:
O=C(CSc1nnc(Cc2cccs2)n1Cc1ccco1)Nc1ccc(Br)cc1
CCCCNC(=O)C1CCC(CNc2nc(=S)[nH]c3ccccc23)CC1 (configuration not stated)
CC(C)C(=O)N1CCC2(CC1)Oc1ccc(F)cc1C(=O)C21CC(c2ccc(Cl)cc2)=NO1 (configuration not stated)
O=C(C1CCC(CNc2nc(=S)[nH]c3ccccc23)CC1)N1CCN(c2ccc(F)cc2)CC1 (configuration not stated)
CCc1ccc(C2=NN(c3ccc(S(N)(=O)=O)cc3)C(c3ccc(F)cc3)C2)cc1 (configuration not stated)
O=C1C(Cc2ccccc2)Nc2ncnc(N3CCN(c4ccccc4)CC3)c2N1Cc1ccccc1 (configuration not stated)
Cc1ccc(CNC(=O)C2CCC(CNc3nc(=S)[nH]c4ccccc34)CC2)cc1 (configuration not stated)
CCC(Cc1ccccc1)OC(=O)c1ccccc1C(=O)O (configuration not stated)
NC1=NC[C@H](Cc2ccccc2)N1CCCCC1CCCCC1
Cc1cccc(C2CC(c3ccccc3)=NN2c2ccc(S(N)(=O)=O)cc2)c1 (configuration not stated)
COc1ccccc1C(=O)OCCc1ccccc1
Nc1ccc(C(=O)OCCc2ccccc2)cc1
COc1ccc2sc(-c3ccccc3OC)c(-c3ccc(OCCN(C)C)cc3)c2c1
COc1cccc(N2CCN(C(=O)C3CCCN(c4ncnc5c4nc4n5CCCCC4)C3)CC2)c1 (configuration not stated)
CCCCN1Cc2cc(C(=O)c3cc(OC)ccc3O)cnc2NC1=O
COc1ccc(C2CC(c3ccccc3)=NN2c2ccc(S(N)(=O)=O)cc2)cc1 (configuration not stated)
NS(=O)(=O)c1ccc(N2N=C(c3ccccc3)CC2c2cccc(Br)c2)cc1 (configuration not stated)

Source: PubChem BioAssay AID623992 (NMMLSC, 2012)
